Laboratory results from the supplement of paper PMC3334620.
The full ranking holds about 33,000 sequences; the median of “E-score (-0.5 to 0.5)” is about -0.015, and the highest 2% start at about 0.3. For the sample, the highest values were picked, then their nearest neighbours and some sequences at random.

What follows are sequences tested against T1, Abf1 (UniProt P14164) (assay: PBM E-score (8-mer binding enrichment) (E-score (-0.5 to 0.5)); higher = stronger / more preferred TF binding). Conditions: protein concentration: 200 nM; construct: GST-full length.
T1 sequence: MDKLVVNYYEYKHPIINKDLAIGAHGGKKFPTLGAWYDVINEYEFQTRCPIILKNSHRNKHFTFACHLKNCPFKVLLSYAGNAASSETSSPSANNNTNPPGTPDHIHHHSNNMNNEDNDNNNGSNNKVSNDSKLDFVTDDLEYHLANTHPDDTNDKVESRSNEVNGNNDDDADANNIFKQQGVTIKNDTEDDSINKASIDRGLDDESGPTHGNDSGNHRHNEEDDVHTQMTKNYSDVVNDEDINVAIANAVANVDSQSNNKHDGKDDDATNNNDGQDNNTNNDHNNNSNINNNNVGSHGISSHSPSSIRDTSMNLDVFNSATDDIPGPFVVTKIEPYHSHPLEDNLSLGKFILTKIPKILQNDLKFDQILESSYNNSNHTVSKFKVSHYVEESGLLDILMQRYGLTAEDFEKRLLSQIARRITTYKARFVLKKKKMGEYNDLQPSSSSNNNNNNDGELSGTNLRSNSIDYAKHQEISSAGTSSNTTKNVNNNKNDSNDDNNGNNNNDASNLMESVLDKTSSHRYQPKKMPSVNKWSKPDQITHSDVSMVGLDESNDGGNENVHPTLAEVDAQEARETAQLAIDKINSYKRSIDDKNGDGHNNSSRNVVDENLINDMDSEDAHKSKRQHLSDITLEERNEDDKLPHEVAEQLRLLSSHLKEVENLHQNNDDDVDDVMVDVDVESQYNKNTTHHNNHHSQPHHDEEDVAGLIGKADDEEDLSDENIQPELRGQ
Protocol: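 Universal 'all 10-mer' protein binding microarrays (Agilent AMADID 015681) probed with GST-tagged S. cerevisiae TFs (full-length or DBD) made by in vitro transcription/translation (PURExpress), about 100-200 nM. Bound TF was detected with fluorescent anti-GST. Each ungapped 8-mer (which stands for itself and its reverse complement) is scored by the PBM enrichment score (E-score), a modified Wilcoxon-Mann-Whitney statistic from -0.5 to +0.5, computed with the Universal PBM Analysis Suite. Scale: above 0.35 generally sequence-specific binding.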

Q: Which “PBM E-score” value does the source give for GACAATCC here?
A: 0.0976

Q: With ATGACATA as the sequence, how does the “PBM E-score” value read?
A: 0.401

Q: With AGACGAAC as the sequence, how does the “PBM E-score” value read?
A: 0.24

Q: With ACGATCAT as the sequence, how does the “PBM E-score” value read?
A: 0.222

Q: AATACGGC was tested. Which “PBM E-score” value did it give?
A: 0.32

Q: ACGTTTAA was tested. Which “PBM E-score” value did it give?
A: 0.245

Q: ATCACGCC was tested. Which “PBM E-score” value did it give?
A: 0.253

Q: For TAAGACTA, which “PBM E-score” value is on record?
A: -0.0858

Q: For ATGCTAAA, which “PBM E-score” value is on record?
A: 0.0969

Q: How did the “PBM E-score” value turn out when GCCCTCTA was run?
A: -0.224

Q: For CTGATATC, which “PBM E-score” value is on record?
A: 0.0641

Q: How did the “PBM E-score” value turn out when AAATGGAG was run?
A: 0.0525

Q: For CGTTACCC, which “PBM E-score” value is on record?
A: -0.152

Q: For GTGATAAA, which “PBM E-score” value is on record?
A: 0.412

Q: CAAGATCA was tested. Which “PBM E-score” value did it give?
A: 0.16

Q: For AAGTGAGT, which “PBM E-score” value is on record?
A: 0.0964

Q: With GTAATGCA as the sequence, how does the “PBM E-score” value read?
A: -0.123

Q: Which “PBM E-score” value does the source give for GAATGATA here?
A: 0.397

Q: For AGGTTATC, which “PBM E-score” value is on record?
A: 0.0463

Q: Which “PBM E-score” value does the source give for CCGTGAAG here?
A: 0.136

Q: For AAGAATCT, which “PBM E-score” value is on record?
A: -0.115

Q: How did the “PBM E-score” value turn out when AGACGATA was run?
A: 0.27

Q: With CGATTGGC as the sequence, how does the “PBM E-score” value read?
A: -0.0866

Q: For CGCCGCGA, which “PBM E-score” value is on record?
A: 0.0127

Q: For GAACGCGA, which “PBM E-score” value is on record?
A: -0.146

Q: With GAACGAAC as the sequence, how does the “PBM E-score” value read?
A: 0.121

Q: How did the “PBM E-score” value turn out when GTGATCAA was run?
A: 0.392

Q: GTGATCCA was tested. Which “PBM E-score” value did it give?
A: 0.132

Q: For CGCGCAGA, which “PBM E-score” value is on record?
A: 0.103

Q: Which “PBM E-score” value does the source give for AGCACTAA here?
A: 0.154

Q: Which “PBM E-score” value does the source give for GTCCCGAA here?
A: 0.00205

Q: ACAGCTAG was tested. Which “PBM E-score” value did it give?
A: -0.181

Q: How did the “PBM E-score” value turn out when AGGGAACT was run?
A: -0.244

Q: With AGTGACAT as the sequence, how does the “PBM E-score” value read?
A: 0.43

Q: GATCGTAC was tested. Which “PBM E-score” value did it give?
A: 0.151

Q: Which “PBM E-score” value does the source give for ATTATTTA here?
A: 0.254

Q: With ATTAGATC as the sequence, how does the “PBM E-score” value read?
A: -0.00144

Q: For AAATATGC, which “PBM E-score” value is on record?
A: 0.0361

Q: Which “PBM E-score” value does the source give for AGTCAGCC here?
A: -0.181

Q: With ATCTGCAG as the sequence, how does the “PBM E-score” value read?
A: -0.106

Q: How did the “PBM E-score” value turn out when CCACCAGC was run?
A: 0.0706

Q: How did the “PBM E-score” value turn out when ACGATGGC was run?
A: 0.0358

Q: How did the “PBM E-score” value turn out when TGACAAAA was run?
A: 0.304

Q: Which “PBM E-score” value does the source give for ACGAAGTG here?
A: 0.301

Q: How did the “PBM E-score” value turn out when CTACGGTA was run?
A: 0.138

Q: How did the “PBM E-score” value turn out when AGTGAGCG was run?
A: 0.24

Q: How did the “PBM E-score” value turn out when CCGCCGTA was run?
A: 0.0615

Q: How did the “PBM E-score” value turn out when CGATATTA was run?
A: 0.326

Q: For ACGGCGAC, which “PBM E-score” value is on record?
A: 0.224

Q: How did the “PBM E-score” value turn out when ACGACGGC was run?
A: 0.164

Q: CGTGATCA was tested. Which “PBM E-score” value did it give?
A: 0.379

Q: How did the “PBM E-score” value turn out when GCGTGAGA was run?
A: 0.168

Q: ATATACCA was tested. Which “PBM E-score” value did it give?
A: 0.173

Q: For CCGATCCG, which “PBM E-score” value is on record?
A: -0.0938

Q: Which “PBM E-score” value does the source give for AAGGTTCT here?
A: -0.189

Q: How did the “PBM E-score” value turn out when AGATGACA was run?
A: 0.316

Q: Which “PBM E-score” value does the source give for CATCGTGA here?
A: 0.135

Q: How did the “PBM E-score” value turn out when TCGAGCAA was run?
A: 0.1

Q: With GGCTTTAC as the sequence, how does the “PBM E-score” value read?
A: -0.225

Q: How did the “PBM E-score” value turn out when CATCACGA was run?
A: 0.0436

Q: How did the “PBM E-score” value turn out when ACGTTCAA was run?
A: 0.155

Q: For CCGTGTGA, which “PBM E-score” value is on record?
A: 0.301

Q: CAGGGCCA was tested. Which “PBM E-score” value did it give?
A: -0.227

Q: With CAGGTAAG as the sequence, how does the “PBM E-score” value read?
A: -0.0344

Q: With ACGATACT as the sequence, how does the “PBM E-score” value read?
A: 0.285

Q: For CGGAGAAC, which “PBM E-score” value is on record?
A: -0.184

Q: With GAATGGAC as the sequence, how does the “PBM E-score” value read?
A: 0.0322

Q: Which “PBM E-score” value does the source give for ATGATATA here?
A: 0.403

Q: For GTTGATGA, which “PBM E-score” value is on record?
A: 0.283

Q: Which “PBM E-score” value does the source give for AGAGTGAT here?
A: 0.387

Q: With CGTTTATC as the sequence, how does the “PBM E-score” value read?
A: 0.297

Q: For CATGATCG, which “PBM E-score” value is on record?
A: 0.0839

Q: TATACGGA was tested. Which “PBM E-score” value did it give?
A: 0.164

Q: For TGTACCAA, which “PBM E-score” value is on record?
A: 0.0776

Q: CATTTTGG was tested. Which “PBM E-score” value did it give?
A: 0.124

Q: How did the “PBM E-score” value turn out when CGTATCAG was run?
A: 0.0845

Q: Which “PBM E-score” value does the source give for CCGTCATA here?
A: 0.37

Q: TGACTTAA was tested. Which “PBM E-score” value did it give?
A: 0.061

Q: For AACGACAT, which “PBM E-score” value is on record?
A: 0.346

Q: Which “PBM E-score” value does the source give for TCTCGAGA here?
A: 0.302

Q: Which “PBM E-score” value does the source give for AAGTGACG here?
A: 0.352

Q: Which “PBM E-score” value does the source give for AACCACAT here?
A: 0.182

Q: Which “PBM E-score” value does the source give for TGCCTCAA here?
A: -0.124

Q: Which “PBM E-score” value does the source give for GGACGACC here?
A: 0.0608

Q: For GCCGTCAC, which “PBM E-score” value is on record?
A: 0.0578

Q: AGACGGCC was tested. Which “PBM E-score” value did it give?
A: -0.0278

Q: Which “PBM E-score” value does the source give for CATGACAC here?
A: 0.218

Q: For AGTTATCA, which “PBM E-score” value is on record?
A: 0.302
